Hit rate of the full screen: of about 1,900 compounds, about 15 (0.8%) were called active. This is one part of a sample in which actives are shown more often than they occur.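 The calls were made as follows: active = every replicate shows at least 50% inhibition; inconclusive = mean inhibition at least 50% but some replicate below; inactive = the rest.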
Target: DNA repair protein RAD52 homolog (Homo sapiens) (UniProt P43351)
Test: inhibition of RAD52-mediated strand annealing – biochemical, FRET, single point, primary screen (AID 651660);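 also: 0% = median of neutral control wells and 100% = median of positive control wells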
Details: Recombinant RAD52 ssDNA annealing, FRET fluorescence, 30 min; at 18.7 µM; stronger effect = higher value

Chain of DNA repair protein RAD52 homolog (Homo sapiens) (P43351 whole entry, looked up): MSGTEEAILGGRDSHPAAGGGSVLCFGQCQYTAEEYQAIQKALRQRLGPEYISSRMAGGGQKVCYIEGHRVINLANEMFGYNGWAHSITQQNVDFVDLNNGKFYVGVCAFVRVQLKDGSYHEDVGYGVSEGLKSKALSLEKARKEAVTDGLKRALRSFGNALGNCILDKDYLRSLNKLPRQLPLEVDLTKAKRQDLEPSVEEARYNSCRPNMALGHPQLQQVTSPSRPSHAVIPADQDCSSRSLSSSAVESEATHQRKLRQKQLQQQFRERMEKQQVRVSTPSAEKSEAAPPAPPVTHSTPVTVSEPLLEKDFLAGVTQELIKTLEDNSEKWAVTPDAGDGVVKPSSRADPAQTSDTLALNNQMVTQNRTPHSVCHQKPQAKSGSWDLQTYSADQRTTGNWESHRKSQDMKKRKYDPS

inhibition, inactive:
O=C(OCCNC(=O)c1ccc2ccccc2n1)c1ccc(F)cc1 3.05%
CCC1CCc2c(sc(NC(=O)c3cccnc3)c2C(N)=O)C1 (configuration not stated) -5.46%
CN(C)C(=O)CCCCCCCCC(=O)N(C)C -13.3%
CC1(C)CC(=O)C2=C(C1)c1c(ccc3ccccc13)NC2c1ccco1 (configuration not stated) -27.1%
COc1cccc(=O)c2c(C)n(CC(=O)c3ccccc3)c(C)c12 -138%
O=C(CS(=O)(=O)Cc1ccccc1)NCc1ccc2c(c1)OCO2 1.08%
COc1cc2[nH]c3c(=O)n(CCN4CCOCC4)cnc3c2cc1OC 1.23%
COc1ccc2c(=O)c(-c3cnn(-c4ccccc4)c3)c(C)oc2c1 -8.23%
COc1c2ccoc2nc2c(OC)cccc12 10.6%
COc1ccc(/C=C(/C#N)c2cccnc2)cc1OC -8.25%
COC(=O)c1cc(OC)c(OC)c(OC)c1[N+](=O)[O-] -11.8%
CCC(=O)Oc1ccc(C(=O)Nc2ccc([N+](=O)[O-])cc2)cc1 3.79%
COc1ccccc1N=CC1=C(O)CC(c2ccccc2)CC1=O (configuration not stated) -25.4%
Cc1cnc(C(=O)N2CCCC(C(=O)c3ccc(Cl)cc3C)C2)cn1 (configuration not stated) 3.18%
CC(=O)OCC#CCSc1nc2ccccc2n1C -0.59%
O=C(CSCc1ccccc1)NCCCN1CCOCC1 7.56%
COc1ccc(C(=O)C2CCCCC2=O)cc1 (configuration not stated) -11.5%
N/C(=N\OC(=O)/C=C/c1ccccc1)c1ccc(Br)cc1 -5.01%
CCOC(=O)c1oc2cc(O)cc(C)c2c(=O)c1-c1cscn1 5.2%
Cc1ccc2nc(C)c3c(c2c1)OC(C(C)(Cl)Br)C3 (configuration not stated) 3.5%
CC(=O)N1CC2(C)CN(C(C)=O)CC(C)(C1)C2 -4.54%
CN(C)CCCN1c2ccccc2CCc2ccc(Cl)cc21 16%
COC1(C)CC2C(CC1OC(=O)c1cc([N+](=O)[O-])cc([N+](=O)[O-])c1)C2(C)C (configuration not stated) 2.54%
CC(C)CC(NC(=O)CNC(=O)C1O[C@@H]2OC(C)(C)O[C@@H]2[C@H]2OC(C)(C)O[C@@H]12)C(=O)O (some centres not stated) -7%
CN(C)CCCN1c2ccccc2Sc2ccccc21 7.51%
COc1cccc(CN2C(=O)N(C(C)C)C(N(O)C(=O)NC(C)C)C2(C)C)c1OC (configuration not stated) 2.14%
CC12CN3CC(C)(CN(C1)C3c1ccc(Br)cc1O)C2 (configuration not stated) -9.4%
COc1ccc(CNC(=O)C2CCN(C(=O)[C@@H](CC(C)C)NC(=O)OC(C)(C)C)CC2)cc1 2.06%
O=C(CN1C(=O)C2CCc3[nH]c4ccccc4c3C2C1=O)N1CCCC1 (configuration not stated) -14.6%
COc1ccc(C2NC(=O)c3ccccc3O2)c(OC)c1OC (configuration not stated) -1.29%
CCOc1ccccc1Oc1coc2cc(OCC(=O)O)ccc2c1=O -12.3%
CCN(CC)CCCNC(=O)C1c2ccccc2Oc2ccccc21 4.59%
COC(=O)c1sccc1NC(=O)Nc1ccccc1F -4.3%
CC(C)CCn1c(N2CCc3ccccc3C2)nc2c1c(=O)[nH]c(=O)n2C -3.91%
O=C(NCCCCCc1nc2ccccc2[nH]1)c1ccccc1Cl -0.634%
O=C(CNC(=O)OCc1ccccc1)NC1CCCCCC1 0.625%
CCOc1cc2oc(=O)c3c(c2cc1Cl)CCC3 -1.74%
O=C(CS(=O)(=O)c1ccccc1)c1ccc2c(c1)OCCO2 -0.895%
CC1(C)CC(NCc2ccccc2)CCO1 (configuration not stated) -6.22%
COc1ccc(CN(CCC(c2ccccc2)c2ccc(OC(C)C)cc2)C(=O)CCl)cc1OC (configuration not stated) 28.8%
COc1cc(COc2ccc3c(C)c(Cc4ccccc4)c(=O)oc3c2)cc(OC)c1OC -0.647%
CSCC[C@H](NC(=O)NC1CCCC1)C(=O)O -5.4%
Cc1cccc(-n2c(Cc3ccccc3)n[nH]c2=S)c1 -6.53%
COc1ccc2c(c1)[N+](C)(C)C(C)(C)C=C2C 2.05%
CN1CC2CCCC3(C1)C(=O)NC1(CCCCC1)N=C23 (configuration not stated) -2.27%
NCCOc1ccccc1OCCN 2.09%
COc1ccc(C2C3=C(CC(C)(C)CC3=O)N(C)C3=C2C(=O)CC(C)(C)C3)cc1 -13.9%
CC(C)OC(=O)C1C2C=CC3(CN(CC4CCCO4)C(=O)C13)O2 (configuration not stated) -7.36%
Nc1ccc2nc(Cc3ccccc3)[nH]c2c1 33.4%
CCC(=O)Oc1ccc(/C(CC)=C(\CC)c2ccc(OC(=O)CC)cc2)cc1 -4.46%
Cc1nc2cc3ccccc3cc2c(=O)[nH]1 -5.13%
CC(C)COCC1CC2(CC(C)(c3csc(N)n3)OC2=O)C(=O)O1 (configuration not stated) -11.3%
Nc1c2c(nc3ccccc13)CCCC2 18.1%
NC(N)=N/N=C/c1cccc(Cl)c1Cl 18.4%
C/C(=N\N=C1\NC(=O)C(CC(=O)Nc2ccc(Cl)cc2)S1)c1ccco1 (configuration not stated) -15.6%
Nc1ncnc2c1ncn2C1OC(CO)C(O)C1O (configuration not stated) -0.087%
O=C(CCCn1c(=O)oc2ccccc21)N1CCN(c2ccc(F)cc2)CC1 -3.01%
COc1ccc(C2CC(c3ccc([N+](=O)[O-])cc3)=NN2C(=O)c2ccccc2)cc1OC (configuration not stated) -4.95%
O=[N+]([O-])c1cc(/C=N/n2cnnc2)ccc1N1CCCC1 -0.23%
CC(NC(=O)OCc1ccccc1)C(=O)N1CC(O)CC1C(=O)O (configuration not stated) -5.77%
OC(CCCN1CCCCC1)(c1ccccc1)c1ccccc1 10.1%
C[C@H](NC(=O)OC(C)(C)C)C(=O)NCC1CCC(C(=O)O)CC1 (some centres not stated) -0.108%
COc1ccc(S(=O)(=O)N2CCN(C(=O)COc3ccc4c(C)cc(=O)oc4c3)CC2)cc1 -4%
CCN(Cc1ccncc1)Cc1nc(Cc2ccccc2Cl)no1 -13.8%
COc1ccc2[nH]c(=O)c3c(c2c1)OC(C)(C)C=C3 -5.72%
CCOc1ccc(C(=O)NCC2(c3ccccc3)CCOCC2)cc1 -5.73%
CCn1c(N2CCN(CC(=O)c3c(C)n(C)c4ccc(OC)cc34)CC2)nc2c1c(=O)[nH]c(=O)n2C -1.17%
Cc1ccc2c(c1)C(O)(C1COC(C)(C)CC1=O)C(=O)N2C (configuration not stated) -1%
COc1ccc(NC(=O)CC(c2ccccc2)c2ccco2)cc1 (configuration not stated) -8.33%
CC(=O)C1=C(Nc2ccc(C)cc2)CC(C)(O)C(C(C)=O)C1c1ccco1 (configuration not stated) -76.2%
Cc1ncc(C(=O)O)c(C(=O)O)c1N -18.8%
OCCN(Cc1nc(-c2ccc3c(c2)OCO3)no1)Cc1cccs1 2.4%
COCCNC(=O)CSc1ccc(Cl)cc1 -17.2%
O=C(c1ccc(-c2ccccc2)c(F)c1)C1CCCN(C(=O)c2cncs2)C1 (configuration not stated) -5.72%
O=C(O)c1ccc(-c2ccc(O)c(F)c2)cc1 -3.36%
CCc1cc(/C(Cc2ccccn2)=N\O)c(O)cc1O -33.7%
CN(Cc1ccccc1)CC(O)COc1ccc(CNCc2cccnc2)cc1 (configuration not stated) 25.5%
COc1ccc(-c2noc(-c3ccccc3-c3ccccc3)n2)cc1 2.09%
CC1CCN(CCOCCOc2ccccc2Br)CC1 -6.71%
CCc1oc2ccccc2c1C(=O)c1cc(Br)c(O)c(Br)c1 -13.4%
CNCCCN1c2ccccc2CCc2ccccc21 -18.4%
CCOC(=O)c1ccc2[nH]c(C)c(CCC(C)=O)c(=O)c2c1 0.469%
COc1ccc(-c2[nH]ncc2CN(CCO)Cc2cccs2)c(F)c1 -3.67%
Cc1nc(N[C@@H](Cc2c[nH]c3ccccc23)C(=O)O)c2oc3ccccc3c2n1 -19.8%
C#CCN1C(=O)C(O)(c2c(C)[nH]c3ccccc23)c2ccccc21 (configuration not stated) -11.1%
S=C(NCCOCCOCCNC(=S)Nc1ccccc1)Nc1ccccc1 4.23%
O=C(N/C(=C/C=C\c1ccccc1)C(=O)N1CCOCC1)c1ccc(Br)cc1 8.04%
CCOC(=O)c1cc2c(nc1N)CC(C)(CC)OC2 (configuration not stated) -11.6%
O=C(NCCc1ccccc1)C1CCN(C2CCN(Cc3ccco3)CC2)CC1 -15.9%
O=C(O)CCCNc1ccc(S(=O)(=O)Nc2ccccc2C(=O)O)cc1C(=O)O -12.9%
O=C(OCC1OC2OC3(CCCCC3)OC2C2OC3(CCCCC3)OC12)c1ccccc1 (configuration not stated) -6.56%
O=c1c(-c2ccc3c(c2)OCCO3)coc2cc(OC3OC(CO)C(O)C(O)C3O)ccc12 (configuration not stated) 2.13%
OCCOCCN1CCN(C(c2ccccc2)c2ccc(Cl)cc2)CC1 (configuration not stated) 7.68%
NC(=O)[C@@H]1[C@@H]2C(=O)N(c3ccc(F)cc3)C(=O)[C@@H]2[C@H]2C=Cc3ccccc3N21 -124%
CCC(C)NCCOCCOc1ccc(Cl)cc1Br (configuration not stated) 9.51%
CN1C(=O)NC(c2ccc(O)cc2)C2=C1CN(c1cccc3ccccc13)C2=O (configuration not stated) -2.34%

inhibition, active:
c1ccc(Nc2cccc3c(Nc4ccccc4)cccc23)cc1 51.9%
Cc1ccc2nc(N=C(N)N)nc(C)c2c1 66.7%
COc1ccc(CNCCC(c2ccc(F)cc2)c2ccc(OC(C)C)cc2)cc1OC (configuration not stated) 57.6%
CC/C(=C(\c1ccc(O)cc1)c1ccc(OCCN(C)C)cc1)c1ccccc1 76%
CCCCc1oc2ccccc2c1C(=O)c1cc(I)c(OCCN(CC)CC)c(I)c1 72.2%
Nc1cccc2nc3ccccc3cc12 99.5%

From PubChem BioAssay AID651660 (Broad Institute, 2012)
